By inhibition is commonly meant the relative decrease from the control value, in per cent.

Here are results for 46 compounds from PubChem BioAssay AID2012 (Sanford-Burnham Center for Chemical Genomics, 2009).

In this test the target is Eukaryotic translation initiation factor 4H (Homo sapiens) (UniProt Q15056). In words: eIF4H binding inhibition – biochemical, uHTS, fluorescence polarization, translation initiation inhibitor project, primary screen (AID 2012).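 Note: calls also rest on retests at 20 µM and on dose response follow-up.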 As to conditions: eIF4H fluorescence polarization binding assay, stronger effect = higher value. A general note: In fluorescence polarisation assays a small probe gives low polarisation when free and higher when bound to something large.

About 2,700 (0.93%) of roughly 290,000 compounds were called active. The rule behind the calls is not given here. Only a selection was taken, and actives are over-represented in it overall.

As for `Cc1cccc(N2CCN(C(=O)/C=C/c3ccco3)CC2)c1C`, the inhibition was 57.3% (active) (at 35 µM) and 101% (confirmation average, at 20 µM).

In the case of `Cc1c(CC(=O)N2CCN(C(=O)C3COc4ccccc4O3)CC2)c(=O)oc2c(O)c(O)ccc12` (centres undefined), the inhibition reads like this: (at 35 µM) 61% (active); (confirmation average, at 20 µM) 103%.

Regarding `Cc1ccccc1CN1CCNC(=O)C1CC(=O)NCCC1=CCCCC1` (centres undefined), the inhibition (at 35 µM) was 5.3% (inactive).

Consider `CS(=O)(=O)N1CCc2cc(C(=O)Nc3ccccc3Br)ccc21`, for which, for the setting “at 35 µM”, the inhibition was -0.6% (inactive).

As for `CCC(Oc1ccccc1C)C(=O)Nc1ccc(S(=O)(=O)Nc2cc(C)on2)cc1` (centres undefined), the inhibition (at 35 µM) is -3.3% (inactive).

Turning to `COC(OC)c1ccnc(SCc2ccccc2Cl)n1`, the inhibition (at 35 µM) was 2% (inactive).

`CNC(=S)N1CCC(NC(=O)C(Cc2ccc(F)cc2)NC(C)=O)CC1` (centres undefined): the inhibition (at 35 µM) was 63.8% (active).

In the case of `O=C(COC(=O)CCC(=O)c1cccs1)NCc1ccco1`, the inhibition by setting is: (at 35 µM) 87% (active); (confirmation average, at 20 µM) 63.4%.

As for `NC(=O)c1c(Nc2nc3c(F)cccc3s2)sc2c1CCCC2`, the inhibition is, setting by setting: (at 35 µM) 72.6% (active); (confirmation average, at 20 µM) 99.1%.

In the case of `CC(=O)c1cccc(NC(=O)C2CCN(C(=O)c3ccccc3Cl)CC2)c1`, for the setting “at 35 µM”, the inhibition was 3.5% (inactive).

As for `CSCCC(NC(=O)c1ccco1)C(=O)OCC(=O)Nc1ncc(Cl)c(C)c1Cl` (centres undefined), under “at 35 µM”, the inhibition is 4.5% (inactive).

Take `CCNC(=S)NNC(=O)C1CCN(Cc2ccccc2)CC1`: under “at 35 µM”, the inhibition is 1.5% (inactive).

Turning to `Cc1cc(CNC(=O)C2CCC(=O)N(CCc3ccc(Cl)cc3)C2)no1` (centres undefined), where the note is “at 35 µM”, the inhibition was -0.4% (inactive).

With `Cc1cc(/C=C2/SC(=O)N(CC(=O)N3CCCC3)C2=O)c(C)n1C`, the inhibition (at 35 µM) is 8.5% (inactive).

For `CN1CCc2nc(SC(C(=O)O)c3ccccc3)c(C#N)c(-c3cccs3)c2C1` (centres undefined), the inhibition (at 35 µM) was 76.7% (active).

For the compound `CCOc1ccc(NC(=O)c2cccc3c2C(=O)N(CC2CCCO2)C3)cc1` (centres undefined), where the note is “at 35 µM”, the inhibition was 3% (inactive).

Turning to `CSc1ccc(/C=N/N2CCN(Cc3ccccc3Cl)CC2)cc1`, under “at 35 µM”, the inhibition is 0.6% (inactive).

On to `Cc1nnc(N(Cc2ccco2)C(=O)c2ccno2)s1`, for which, under “at 35 µM”, the inhibition is 55.4% (active).

On to `COc1cccc(C(=O)Nc2nnc(S(=O)(=O)N3CCOCC3)s2)c1`, for which the inhibition (at 35 µM) was -15.7% (inactive).

On to `CN(Cc1ccccc1)CC(O)COc1ccc(CNCc2cc3ccccc3s2)cc1` (centres undefined), for which the inhibition (at 35 µM) was -2% (inactive).

In the case of `Cc1cc(F)ccc1S(=O)(=O)N1CCCOC1CNC(=O)C(=O)NCCC1=CCCCC1` (centres undefined), the inhibition (at 35 µM) is -0.8% (inactive).

Consider `O=C(CCc1nnc2ccc(NCc3ccccc3Cl)nn12)NCC1CCN(C2CCCC2)C1` (centres undefined), for which the inhibition (at 35 µM) is 13.5% (inactive).

As to `O=C(Nc1nonc1-c1ccc(Cl)cc1)c1ccco1`, the inhibition (at 35 µM) was -12.8% (inactive).

As to `Cc1ccc(OCC(=O)Nc2ccc(C(=O)O)cc2NC(=O)COc2ccc(C)c(C)c2)cc1C`, the inhibition (at 35 µM) was 4.8% (inactive).

Turning to `Cc1[nH]n(C(N)=S)c(=O)c1N=Nc1ccc(Cl)cc1Cl`, the inhibition (at 35 µM) is 13.7% (inactive).

On to `COc1ccccc1N(C)C(=O)c1cc(S(=O)(=O)N2CCc3ccccc32)cn1C`, for which the inhibition (at 35 µM) is -9.4% (inactive).

For `CCOC(=O)c1sc2nc(CSc3ccccc3)[nH]c(=O)c2c1C`, for the setting “at 35 µM”, the inhibition is 2.6% (inactive).

Take `COCCCNC(=O)Cc1ccc(-n2c(C)nc3cccnc32)cc1`: the inhibition runs as follows: (at 35 µM) 63.6% (inactive); (confirmation average, at 20 µM) 13.7%.

Take `O=C(NC(=S)Nc1ccc(S(=O)(=O)N2CCOCC2)cc1)c1ccccc1[N+](=O)[O-]`: where the note is “at 35 µM”, the inhibition is 6.8% (inactive).

With `COc1ccccc1C1=Nc2cccc3cccc(c23)N1`, the inhibition reads like this: (at 35 µM) 99.8% (active); (confirmation average, at 20 µM) 108%.

Consider `O=C(NCCCc1ccccc1)C(=O)NCC1OCCN1S(=O)(=O)c1ccccc1` (centres undefined), for which the inhibition (at 35 µM) is -4.1% (inactive).

In the case of `CCOC(=O)/C=c1\s/c(=C\c2ccccc2OC)c(=O)n1CC(=O)N1CCOCC1`, the inhibition (at 35 µM) is 5.6% (inactive).

Turning to `Fc1ccccc1CNC(=S)Nc1ccc(Cl)cc1`, the inhibition was 0.6% (active) (at 35 µM) and 106% (confirmation average, at 20 µM).

For `CSc1nnc(SCc2nc3sc(C(=O)O)c(C)c3c(=O)[nH]2)s1`, the inhibition (at 35 µM) is 86.3% (active).

Regarding `CCOc1ccc(OCC(=O)Nc2c3c(nn2C(C)(C)C)CS(=O)(=O)C3)cc1`, for the setting “at 35 µM”, the inhibition is -13.7% (inactive).

As for `Fc1cccc(Cl)c1CSc1ccc(-c2ccco2)nn1`, the inhibition (at 35 µM) was 49.1% (inactive).

With `Cc1ccc(NS(=O)(=O)c2ccc(C(C)(C)C)cc2)cn1`, for the setting “at 35 µM”, the inhibition is -2.4% (inactive).

For the compound `CCC1S/C(=N/N=C/c2ccco2)NC1=O` (centres undefined), the inhibition (at 35 µM) is 9.4% (inactive).

Consider `Cn1c(=O)n(C)c2cc(C(=O)Nc3ccc4c(c3)OCO4)ccc21`, for which the inhibition (at 35 µM) was -6.6% (inactive).

`O=C(O)C1CCCCC1C(=O)N1CCN(S(=O)(=O)c2ccc(F)cc2)CC1` (centres undefined): the inhibition (at 35 µM) was -6.9% (inactive).

As to `Cc1cccc(NC(=O)c2sc3nc(N4CCOCC4)c4c(c3c2N)CCCC4)c1`, the inhibition (at 35 µM) was -4.2% (inactive).

Regarding `COc1ccccc1NC(=O)N1CCCC1C(=O)NCc1cccs1` (centres undefined), the inhibition (at 35 µM) was -15.4% (inactive).

Consider `O=C(Cn1cnc2ccccc21)N/N=C/c1ccco1`, for which the inhibition (at 35 µM) was 69.8% (inactive) and the inhibition (confirmation average, at 20 µM) is 2.9%.

Turning to `Cc1c(OC(C)C(=O)N[C@@H](Cc2ccccc2)C(=O)O)ccc2c3c(c(=O)oc12)CCCC3` (some centres undefined), the inhibition (at 35 µM) was 5.5% (inactive).

With `CCOC(=O)C(C)Sc1nnc(CSc2nc3nc(C)cc(C)n3n2)o1` (centres undefined), the inhibition (at 35 µM) was -7.5% (inactive).

As to `COc1ccccc1CNC(=O)[C@@H]1CCCN1C(=O)[C@@H]1Cc2ccccc2CN1C(=O)OC(C)(C)C`, for the setting “at 35 µM”, the inhibition is -6.3% (inactive).
